Screening data (PubChem BioAssay)
Only some compounds are listed: those with a hit (about 21% of all), similar ones and a draw of the others.
IL-1B inflam inh – inflammasome signaling inhibition, IL-1 beta readout. THP-1 LPS/ATP IL-1B secretion, AlphaLISA, 16 h; active compounds read low. activity change, % at 57.5 µM. 360,000 compounds, 4.7% hits; in the data active = activity change below about -50%; inconclusive = mostly about -30% to -49%
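Secreted IL-1B measured by AlphaLISA bead assay after 16 h compound exposure of THP-1 cells; compounds (final up to 57.5 uM) added 1 h before LPS (250 ng/mL) and ATP (1.25 mM) stimulation; lower signal means less secretion.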
Gal4-VP16 FLuc – inhibits Gal4-VP16 luciferase reporter, ROR gamma counter-screen; Drosophila S2 Gal4-VP16 UAS-luciferase, luminescence, 20 h; 310,000 compounds, 3.5% hits; Potency, µM (series often up to 53.6 µM), for the others: at the highest dose activity, negative = inhibition, usual class: inhibitors; AID 2546;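 also: Gal4-VP16 expression switched on by copper sulfate through the metallothionein promoter; potency is read from the fitted curve at half-maximal effect; nearly all actives have a fitted effect of over 50% in size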
RORg inh – inhibitors of mouse ROR gamma transcriptional activity | Drosophila S2 Gal4-RORgamma UAS-luciferase reporter, 20 h | Potency, µM (titrated, usually from 53.6 µM), for inactives: at the highest dose activity change, negative = inhibition, hits mostly inhibitors | 310,000 compounds, 5.4% hits | AID 2551; also: potency is read from the fitted curve at half-maximal effect; nearly all actives have a fitted effect of over 60% in size
Target sequence (P51450 whole entry, looked up, the tested form may be a part): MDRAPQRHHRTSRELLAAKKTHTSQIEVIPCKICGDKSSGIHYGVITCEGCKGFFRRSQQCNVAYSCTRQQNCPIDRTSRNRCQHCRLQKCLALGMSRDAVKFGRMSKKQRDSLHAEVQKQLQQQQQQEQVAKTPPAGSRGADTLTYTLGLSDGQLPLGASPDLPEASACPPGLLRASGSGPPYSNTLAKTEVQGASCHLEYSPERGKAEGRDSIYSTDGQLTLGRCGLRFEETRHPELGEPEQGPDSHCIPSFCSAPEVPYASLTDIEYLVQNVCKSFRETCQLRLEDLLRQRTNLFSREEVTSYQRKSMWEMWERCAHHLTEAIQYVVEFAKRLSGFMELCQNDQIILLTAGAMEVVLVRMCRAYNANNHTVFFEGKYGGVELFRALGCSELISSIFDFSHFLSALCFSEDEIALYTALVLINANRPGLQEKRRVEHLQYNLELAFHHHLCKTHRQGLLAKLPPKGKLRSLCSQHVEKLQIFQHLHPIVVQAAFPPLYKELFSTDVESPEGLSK
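Luciferase reporter read in Schneider cells carrying Gal4-RORγ (mouse) and UAS-Photinus luciferase; cells given compound 1 h before 700 uM copper sulfate induction, then incubated 20 h at ambient temperature.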
ELG1 DNA repair – blocks ELG1-dependent DNA repair in HEK293T cells. HEK293T ELG1-luciferase reporter, luminescence, 16 h; DNA damage induced by 5-fluorouridine. 330,000 compounds, 2.3% hits. Potency, µM (series often up to 46.1 µM), without a hit: at the highest dose activity change, negative = inhibition, actives largely listed as inhibitors; also: potency is read from the fitted curve at half-maximal effect; nearly all actives have a fitted effect of over 55% in size
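DMSO vehicle served as the neutral condition. Each well held 2,000 cells given 5-fluorouridine plus compound; after 16 hr at 37 °C/5% CO2, ONE-Glo was added and luciferase measured 30 min later.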
DT40 TDP1 CPT – growth inhibition of DT40 Tdp1-/-;hTDP1 cells with camptothecin (screen for TDP1 inhibitors); chicken DT40 Tdp1-/-;hTDP1 cells + 20 nM CPT, ATP luminescence, 48 h; Potency, µM (top dose mostly 46.2 µM), without a hit: top-dose activity change, negative = growth inhibition, usual class: inhibitors; 420,000 compounds, 12% hits; AID 686979; also: potency is read from the fitted curve at half-maximal effect; nearly all actives have a fitted effect of over 55% in size
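Chicken DT40 Tdp1-/- cells complemented with human TDP1, 400 cells/well, exposed to compounds plus 20 nM camptothecin for at least 48 h at 37 C; viability read as ATP content by CellTiter-Glo luminescence.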
DT40 TDP1 no CPT – qHTS for Inhibitors of human tyrosyl-DNA phosphodiesterase 1 (TDP1): qHTS in cells in absence of CPT; DT40 Tdp1-/- hTDP1 cells, no CPT, ATP luminescence, 48 h; Potency, µM (doses to about 46.2 µM), for the others: at the highest dose activity change, negative = growth inhibition, hits mostly inhibitors; 420,000 compounds, 15% hits; also: potency is read from the fitted curve at half-maximal effect; nearly all actives have a fitted effect of over 55% in size
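Compound effects on proliferation are scored in DT40 Tdp1-/-;hTDP1 cells in the absence of CPT. ATP levels (CellTiter-Glo luminescence) are recorded after a ≥48 hr, 37 °C incubation.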
Active calls of the source: *; u = inconclusive; x = not tested or not shown; [ ] = dose if it differs, or a comment. Unless noted, calls follow the shape of the dose curve; as a rule, active = well fitted curve in the direction sought with a large enough effect; inconclusive = small, poorly fitted or top-dose-only effect, or another doubt; inactive = no such curve, though single readings can be large; an effect the other way counts as inactive or inconclusive. % is scaled to controls: 0 for no effect and ±100 for the full control effect.

SMILES	IL-1B inflam inh	Gal4-VP16 FLuc	RORg inh	ELG1 DNA repair	DT40 TDP1 CPT	DT40 TDP1 no CPT
O=C(COc1ccc2ccccc2c1Br)Nc1ccncc1	-1	u	u	10%	10µM*	7.3µM*
OC(Cc1ccccc1)c1ncc(-c2ccc3ccccc3c2)[nH]1 (stereo unspecified)	21	x	x	x	u	23µM*
C(=N\N1CCN(Cc2ccccc2)CC1)/c1ccc(-c2ccccc2)cc1	-1	-2%	-26%	-2%	-30%	u
COc1ccccc1OCCC(=O)OCCN1C(=O)c2ccccc2C1=O	8	6%	-1%	-1%	11%	-8%
COc1ccc(NC(=O)C(NC(=O)Cc2cccs2)c2ccc(OC)cc2)cc1 (stereo unspecified)	x	x	x	x	-8%	2%
Nc1ccccc1-c1nnn(CC(=O)N2CCCc3ccccc32)n1	u	-2%	u	-6%	-1%	-17%
CCN(c1ccccc1)S(=O)(=O)c1ccc(OC)c(NC(=O)c2ccccc2OC)c1	11	x	x	u	21µM*	u
O=[N+]([O-])c1cc(S(=O)(=O)NCCN2CCOCC2)ccc1Cl	-84*	6%	-12%	1%	-5%	-10%
CN(Cc1ccc(Cl)cc1)C(CCc1ccccc1)C(=O)NC1CCCCC1 (stereo unspecified)	43	x	x	x	u	15µM*
CCc1nn2c(=O)c(S(=O)(=O)Nc3ccc(OC)c(Cl)c3)c(C)nc2s1	x	x	x	x	-27%	u
CCOc1ccc(CNCc2c(C(=O)O)n(Cc3ccccc3C)c3cc(OC)ccc23)cc1OC	x	x	x	x	0.65µM*	1µM*
CC(C)(C)NC(=O)C(c1ccco1)N(C(=O)Cn1nnc(-c2ccc(F)cc2)n1)c1cccc(F)c1 (stereo unspecified)	-4	1%	-37%	u	u	21µM*
COc1cc2c(cc1OC)C(C)N(C(=O)c1c(-c3ccccc3)noc1C)CC2 (stereo unspecified)	66	0%	4%	u	18µM*	13µM*
CN(C)[C@@H]1C(=O)C(C(=O)NCN2CCCC2)=C(O)[C@@]2(O)C(=O)C3=C(O)c4c(O)cccc4[C@@](C)(O)C3C[C@@H]12 (stereo partly specified)	x	x	x	x	-15%[21.1 µM]	-1%[21.1 µM]
CN1C2C=CC(=O)C1C1C(=O)N(c3ccccc3)C(=O)C12 (stereo unspecified)	-118*	x	x	x	18µM*	18µM*
COc1cccc(CNC(=O)c2c(OC)cc(=O)n3c2CCN(C(=O)c2cc(F)cc(F)c2)CC3)c1	x	x	x	x	-7%	-14%
CC(CC(=O)Nc1ccc(S(=O)(=O)Nc2ncccn2)cc1)c1ccccc1 (stereo unspecified)	26	-2%	-25%	-21%	2%	-10%
c1ccc(Sc2cccc3ccccc23)c(CNC2=NCCN2)c1	u	-14%	9%	u	13µM*	12µM*
Cc1ccc(S(=O)(=O)Nc2ccc(C(=O)Nc3cc(C)on3)cc2)cc1	-10	17%	-5%	-11%	3%	-15%
COc1ccc(OC)c(NC(=O)C2CCCN(S(=O)(=O)c3cccc4cccnc34)C2)c1 (stereo unspecified)	u	7%	-2%	u	u	13µM*
COc1ccc(C2CC(=O)C3=C(C2)Nc2ccccc2NC3c2coc3ccccc3c2=O)cc1OC (stereo unspecified)	u	5%	-6%[10 µM]	u	16µM*	26µM*
CCOC(=O)C1=C(C)N=c2s/c(=C\c3ccc(OCC(=O)O)cc3)c(=O)n2C1c1ccc(OC(C)C)cc1 (stereo unspecified)	-11	-9%	10%	3%	-13%	u
CCCCn1nnnc1SCC(=O)Nc1ccc2c(c1)OCO2	u	24%	0%	9%	-14%	-11%
Cc1ccn2c(=O)c(C(=O)NCCCN3CCCCC3C)c(O)nc2c1 (stereo unspecified)	6	1%	5%	15%	10%	2%
O=C(Cc1ccc(Cl)cc1)NC1CC(=O)N(c2ccc3c(c2)OCCO3)C1 (stereo unspecified)	x	x	x	x	-17%	-19%
SMILES	IL-1B inflam inh	Gal4-VP16 FLuc	RORg inh	ELG1 DNA repair	DT40 TDP1 CPT	DT40 TDP1 no CPT
COc1ccc(-c2noc(-c3ccc(NCc4ccco4)c([N+](=O)[O-])c3)n2)cc1OC	x	x	x	x	13µM*	9.2µM*
Cc1ccc([N+](=O)[O-])cc1S(=O)(=O)NCC1COc2ccccc2O1 (stereo unspecified)	12	-4%	27%	-11%	u	-16%
CCC(C)NC(=O)CN1C(=O)c2cccnc2Sc2ccccc21 (stereo unspecified)	x	x	x	x	u	6%
O=C1c2oc3ccccc3c(=O)c2C(c2ccccc2F)N1Cc1ccc2c(c1)OCO2 (stereo unspecified)	x	x	x	x	-25%	u
CC1CN(Cc2nc3ccccc3c(=O)[nH]2)CC(C)O1 (stereo unspecified)	-3	6%	-19%	8%	-7%	-22%
CNC(=O)c1cnc2sc(N3CCC(C)CC3)nn2c1=O	x	x	x	x	0%	-10%
COc1cc(-c2nnc3n2CCCCC3)cc(OC)c1OC	-19	7%	0%	u	-4%	18%
CC(=O)c1cccc(NC(=O)c2ccc(NS(C)(=O)=O)cc2)c1	13	7%	-1%	u	4%	-13%
CC(=O)Nc1ccc(-c2csc(NNC(=O)c3ccc(C)cc3)n2)cc1	-12	3%[10 µM]	-22%	-20%	13µM*	10µM*
CC(C)OC(=O)c1cccc(C(=O)Nc2cccc(NC(=O)c3cccc(C(=O)OC(C)C)n3)n2)n1	57	2%	5%	8.2µM*	u	2.1µM*
CC(=O)c1ccc(-n2c(=O)[nH]c(=O)c3c(N)c(C(=O)c4ccc(Cl)cc4)sc32)cc1	179	u	-3%	u	u	3.7µM*
COc1ccc(S(=O)(=O)Nc2cc(S(=O)(=O)c3ccccc3)c(O)cc2C)cc1	-2	1%	23%	-17%	-18%	-14%
CCOC(=O)COc1ccc(S(=O)(=O)c2ccc(OCC(=O)OCC)cc2)cc1	-92*	9%	2%	13%	7%	-17%
C/C(=N\Nc1nccnc1Cl)c1ccc(Br)cc1	-16	u	u	28%	u	-9%
